# Bioassay records from PubChem.
# The list is not random: actives were taken first. Their share in the collection is about 6.3%.
# TGFb inhibitor: qHTS for Inhibitors of TGF-b | HepG2 CAGA-GFP TGF-b/SMAD3 reporter, GFP fluorescence, 18 h; TGF-beta stimulated, 500 pg/mL final | Potency, µM (highest dose often 46.1 µM), actives largely listed as inhibitors | actives 1.2% (n = 410,000) | AID 588855, 2011; further: nearly all actives have a fitted effect of over 65% in size
#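 Per well, imaged GFP fluorescence of HEPG2 CAGA-GFP cells gives the signal; cells get compound, then TGF-beta (500 pg/mL final), 18 h at 37 degrees C; %Activity versus -TGF-beta and +DMSO controls.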
# VP16 counter: VP16 counterscreen qHTS for inhibitors of ROR gamma transcriptional activity. AID 2546, 2010. Drosophila S2 Gal4-VP16 UAS-luciferase, luminescence, 20 h. Potency, µM (highest dose often 53.6 µM), most hits filed as inhibitors. actives 3.5% (n = 310,000);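 further: Gal4-VP16 expression switched on by copper sulfate through the metallothionein promoter; nearly all actives have a fitted effect of over 50% in size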
# HepG2 viability: qHTS for Inhibitors of TGF-b: Cytotox Counterscreen; Potency, µM (top dose mostly 46.1 µM), usual class: cytotoxic; actives 0.76% (n = 410,000); HepG2 CAGA-GFP viability, ATP luminescence, 18 h
#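 CellTiter-Glo luminescence gave cytotoxicity after 18 hours at 37 degrees C. The cells were HepG2 CAGA-GFP in 1% FBS DMEM, stimulated with 500 pg/mL TGF-beta after compound addition. %Activity was normalised to no-cell wells (complete cell-killing) and DMSO (no toxicity), and curves were fitted and classified.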
# ATXN viability: Viability Counterscreen for Primary qHTS for Inhibitors of ATXN expression; S2 cells (HEK-293 line with an ATXN2-luciferase reporter) viability, CellTiter-Fluor protease fluorescence, 24 h; Potency, µM (titrated, usually from 56.7 µM), most hits filed as cytotoxic; AID 651635, 2014; actives 0.49% (n = 400,000); further: nearly all actives have a fitted effect of over 40% in size
# ATXN2 expr inh: Primary qHTS for Inhibitors of ATXN expression | HEK-293 ATXN2-luciferase reporter, luminescence, 24 h | Potency, µM (doses to about 57 µM), usual class: inhibitors | actives 0.72% (n = 360,000) | AID 1745845, 2022; further: nearly all actives have a fitted effect of over 55% in size
#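 ATXN2-luciferase reporter cells (luciferase flanked by upstream and downstream ATXN2 gene portions) were treated 24 h at 37 °C with compounds at up to 57 uM. SteadyGlo luminescence gave expression; GF-AFC fluorescence gave viability.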
# RORg inh: qHTS for inhibitors of ROR gamma transcriptional activity | actives 5.4% (n = 310,000) | Drosophila S2 Gal4-RORgamma UAS-luciferase reporter, 20 h | Potency, µM (series often up to 53.6 µM), usual class: inhibitors; further: nearly all actives have a fitted effect of over 60% in size
# Target sequence (P51450 whole entry, looked up, the tested form may be a part): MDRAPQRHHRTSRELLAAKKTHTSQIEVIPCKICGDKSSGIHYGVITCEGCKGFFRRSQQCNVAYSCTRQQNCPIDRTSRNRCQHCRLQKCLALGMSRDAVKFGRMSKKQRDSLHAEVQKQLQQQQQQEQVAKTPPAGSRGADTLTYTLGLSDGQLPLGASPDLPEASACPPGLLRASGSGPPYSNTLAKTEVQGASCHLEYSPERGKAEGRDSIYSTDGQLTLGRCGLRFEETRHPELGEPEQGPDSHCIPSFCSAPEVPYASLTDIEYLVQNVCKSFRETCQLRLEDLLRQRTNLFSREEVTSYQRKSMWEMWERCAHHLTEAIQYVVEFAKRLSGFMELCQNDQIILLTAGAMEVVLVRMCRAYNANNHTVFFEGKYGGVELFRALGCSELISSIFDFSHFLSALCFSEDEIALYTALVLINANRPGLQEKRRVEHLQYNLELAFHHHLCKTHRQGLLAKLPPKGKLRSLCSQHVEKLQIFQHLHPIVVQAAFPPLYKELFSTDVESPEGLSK
#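 Stably transfected Drosophila Schneider cells are the test system, with ROR gamma fused to Gal4 and luciferase under UAS control; luminescence is read after 20 hr of 700 uM copper sulfate induction at ambient temperature.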
# A number is an active result; 0 = inactive; ? = inconclusive; - = no result shown; [ ] = remark or other dose. The call rests on the fitted dose curve; in most records, active means well fitted curve in the direction sought with a large enough effect; inconclusive means small, poorly fitted or top-dose-only effect, or another doubt; inactive means no such curve, though single readings can be large; an effect the other way counts as inactive or inconclusive.
SMILES,TGFb inhibitor,VP16 counter,HepG2 viability,ATXN viability,ATXN2 expr inh,RORg inh
CC1(C2CC2)NC(=O)N(CC(=O)Nc2ccc(OC(F)F)cc2)C1=O (stereo not drawn),0,-,0,?,-,-
CC(C)(C)OC(=O)NCCCC[C@H](NC(=O)c1[nH]cnc1C(=O)Nc1ccc(Cl)cc1)C(=O)OC(C)(C)C,14µM,?,0,?,?,?
Cc1cccc(NC(=S)Nc2ccc(Oc3ccccc3)cc2)n1,?,?,0,0,0,0
O=C1NC(c2ccccc2Cl)Nc2ccccc21 (stereo not drawn),0,0,0,0,0,0
COc1cccc(-c2n[nH]nc2C2=CC(=O)C[C@H](c3ccc(F)cc3)C2)c1,0,-,0,0,0,-
CC(c1nc2ccccc2c(=O)[nH]1)N1CCN(S(=O)(=O)c2ccc(F)c(Cl)c2)CC1 (stereo not drawn),0,-,0,?,-,-
COc1cc(/C=N/N=C(/N)c2nonc2N)cc(Br)c1OCc1ccccc1C,?,?,0,0,0,?
COc1cc(/C=N/Nc2nc(N3CCCC3)nc(N3CCCC3)n2)ccc1OCc1ccccc1F,0,0,0,0,0,?
O=S(=O)(Nc1cccc(-c2ccc(N3CCOCC3)nn2)c1)c1ccc(F)c(C(F)(F)F)c1,0,-,0,?,0,-
CN1/C(=C\C=N\O)C(C)(C)c2ccccc21,0,0,0,0,0,0
CC(C)Oc1ccc(F)cc1-c1cc(C(=O)NCc2cc(C(F)(F)F)cc(C(F)(F)F)c2)[nH]n1,11.2µM,-,0,?,0,-
COc1ccc(N2CCC(CNC(=S)Nc3cccc(OC)c3)C2)cc1 (stereo not drawn),-,5.6µM,-,-,-,3.2µM
CC1(C)CC2CC(C)(CN2S(=O)(=O)c2ccc(C(=O)Nc3ccc(Cl)c(S(=O)(=O)N4CCOCC4)c3)cc2)C1 (stereo not drawn),?,13µM,0,0,0,?
C=CCS/C(N)=N\N=C\c1cc(Br)cc([N+](=O)[O-])c1O,0,3.2µM,0,0,0,0.32µM
C=CCOc1ccccc1C(=O)/C=C1/C(=O)Nc2ccccc21,?,13µM,6.3µM,?,0,5.6µM
CCOC(=O)C1CCCN(C(=S)Nc2cc(C)cc(C)c2)C1 (stereo not drawn),0,?,0,0,0,11.2µM
CC(C)c1ccc2[nH]c(O)c(N=NC(=S)NCCc3ccccc3)c2c1,?,2.2µM,0,?,-,2µM
Cc1ccnc(Sc2ccc([N+](=O)[O-])cc2[N+](=O)[O-])n1,?,?,0,?,?,13µM
CC(=O)OC1C(C)OC(Oc2c(-c3ccc(O)cc3)oc3cc(O)cc(O)c3c2=O)C(O)C1OC(C)=O (stereo not drawn),-,-,-,-,0,-
O=C(CCSc1nc2ccccc2s1)N/N=C/c1c(O)ccc2ccccc12,0,1µM,0,0,3.16µM,1.41µM
c1cc2c(cc1Cc1cncc(Cc3ccc4c(c3)OCO4)c1)OCO2,0,-,0,-,-,-
COc1ccc(C/C(C)=N/NC(=O)c2ccc(C)cc2C)cc1,0,0,0,0,0,0
CCc1cccc(C)c1NC(=S)NCCc1c(C)[nH]c2ccc(C)cc12,12.6µM,5.62µM,11.2µM,0,?,2.24µM
CCCC(C)C(=O)Nc1nc(C)c(-c2csc(Nc3ccc(Cl)cc3)n2)s1 (stereo not drawn),0,11.2µM,0,?,?,?
C/C(=C1/C(=O)N(c2ccc([N+](=O)[O-])cc2)N=C1c1ccccc1)N(C)C,-,14.1µM,-,-,-,?
SMILES,TGFb inhibitor,VP16 counter,HepG2 viability,ATXN viability,ATXN2 expr inh,RORg inh
N=C1SCC(=O)N1c1ncc(Cc2cccc(Cl)c2)s1,?,0.89µM,0,?,?,0.35µM
COc1cc(Cl)cc(/C=N\NC(=O)c2ccc3c(c2)OCO3)c1O,11.2µM,-,0,-,-,-
Cc1ccc(OCC(=O)N(Cc2ccc(Cl)cc2)Cc2ccco2)cc1C,-,-,0,-,-,-
CSc1ccc(CN2CCC2(C)C(=O)Nc2cccc(Oc3ccccc3)c2)cc1 (stereo not drawn),0,-,0,0,0,-
NC(c1ccccc1)c1csc(Nc2ccc(C(F)(F)F)cn2)n1 (stereo not drawn),?,-,0,-,?,-
CC(C)(C)c1csc(NC(=O)c2ccccc2O)n1,?,2.5µM,0,0,0,?
Cc1ccc(C)c(-n2c(-c3ccncc3)n[nH]c2=S)c1,0,0,0,0,0,10µM
CCOC1=C2[C@@H](CN(S(=O)(=O)c3ccc(C)cc3)[C@H]2c2cccc3ccccc23)[C@H]2C(=O)N(C)C(=O)[C@H]2C1,0,-,0,?,0,-
CC(C)COc1cccc(C(=O)N(C)CC(=O)Nc2cccc3ccccc23)c1,0,-,0,?,0,-
CCCCCCCC(=O)NNC(=O)Cc1ccccc1,0,0,0,0,0,0
COc1cc(/C=C2/C(=O)ON=C2C)cc(Cl)c1O,0,?,0,0,0,13µM
COc1cccc(/C=N/NC(=O)COc2cccc3cccnc23)c1O,?,13µM,0,0,?,2.2µM
C[n+]1ccc(/C=C/c2ccc([N+](C)(C)C)cc2)c2ccccc21,4.5µM,-,0,-,-,-
O=C(Nc1nnc(-c2cccs2)o1)c1ccc(S(=O)(=O)N2CCOCC2)cc1,0,1.6µM,0,0,?,0.71µM
Cc1nc2nc(NC(=O)c3ccc(C(C)(C)C)cc3)[nH]n2c(=O)c1C,0,-,0,-,-,-
COc1cc(C(=O)NC(=S)Nc2ccc3c(c2)OCO3)cc(OC)c1OC,0,?,0,0,0,14.1µM
COc1ccc(-c2cc3c(c4c2ccn4C)C2CCC3C2)cc1OC (stereo not drawn),?,-,0,0,0,-
O=C(c1ccccc1)N1CCSc2sccc2C1=O,0,0,0,0,4.7µM,?
COc1ccccc1-n1c(SCC(=O)NC2CC2)nc2ccccc2c1=O,0,-,0,?,0,-
CCNC(=O)N1CCN(/[N+]([O-])=N/Oc2ccc([N+](=O)[O-])cc2[N+](=O)[O-])CC1,?,-,0,-,-,-
O=C(c1ccncc1)N1CCC[C@@]2(CCN(C(c3ccccc3)c3ccccc3)C2)C1,-,0,-,-,-,0
O=c1c2cc(N3CCOCC3)ccc2[nH]c(=S)n1Cc1ccccc1Cl,0,?,0,0,0[11.3 µM],?
C=CCNC(=S)N/N=C/c1ccc(-c2ccc(OC)cc2)o1,?,1.8µM,0,-,0,0.56µM
Cc1ccc2c(Cl)cc(Cl)c(OCC(=O)Nc3cccc(S(N)(=O)=O)c3)c2n1,0,?,0,?,0,14µM
Cc1ncc2c(c1CNC(=O)c1ccsc1)CCN(C(=O)c1c(F)cccc1Cl)C2,-,-,-,0,-,-
COc1ccc(S(=O)(=O)N(CC(=O)NCCSc2ccc(C)cc2)c2ccc(C)cc2)cc1,0,-,0,0,0,-
COc1ccc(C(=O)N2N=C(c3ccccc3)CC2(O)C(F)(F)F)cc1 (stereo not drawn),?,0[10 µM],0,0,0[11.3 µM],16µM
CN(C)c1cccc(C(=O)Nc2nc3ccc(S(=O)(=O)N4CCCC4)cc3s2)c1,0,-,0,?,?,-
